# Compound activity as filed in PubChem BioAssay.
# HPGD block – inhibitors of human 15-hydroxyprostaglandin dehydrogenase (HPGD) | P15428 | 4.3% of 150,000 active | AID 894 | Potency, µM, without a hit: at the top dose activity change, negative = inhibition, usual class: inhibitors | purified HPGD, NADH fluorescence kinetic, PGE2 substrate; active = well fitted inhibition curve with a large enough effect, not every such curve was filed as active; inconclusive = small, poorly fitted or top-dose-only effect, or another doubt; inactive = no such curve, though single readings can be large or run the other way; note: potency is the fitted concentration of half-maximal effect
# Target sequence (P15428 whole entry, looked up): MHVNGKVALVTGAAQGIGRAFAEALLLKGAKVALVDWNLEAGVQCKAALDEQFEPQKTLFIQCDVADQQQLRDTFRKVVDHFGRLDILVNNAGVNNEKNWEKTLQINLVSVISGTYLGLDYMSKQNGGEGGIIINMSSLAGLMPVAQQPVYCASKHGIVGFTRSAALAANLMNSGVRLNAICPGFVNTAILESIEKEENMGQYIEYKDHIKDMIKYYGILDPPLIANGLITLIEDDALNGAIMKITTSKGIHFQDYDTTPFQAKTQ
#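 20 nM HPGD preincubated 15 min at room temperature with compound in 50 mM Tris-HCl pH 8, 0.01% Tween 20. Started with 1 mM NAD+ and 30 uM prostaglandin E2; NADH fluorescence (360/450 nm) read 5 times over 30-s intervals, last minus first.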
# PNC inhibitor – perinucleolar compartment assembly inhibition | PC3M PTB-GFP, PNC prevalence imaging, 16 h; active compounds read low | activity change (PNC), negative = inhibition, % at 10 µM | 3.1% of 140,000 active;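 active = readout at or below -70, meaning at least 70% loss of cells showing the perinucleolar compartment, a nuclear body marking cancer cells; inconclusive = readout between -30 and a set limit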;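 note: plate controls were DMSO wells for no effect and camptothecin positive control wells for full effect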
#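 PC3M cells stably expressing PTB-GFP, 750–1000 cells/well, treated 16 h at 37 °C with compound (23 nl of library stock), in duplicate. After paraformaldehyde fixation and Hoechst stain, imaged at 20x; PNC prevalence scored by image analysis.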
# 15-hLO-2 inh – blocks human 15-lipoxygenase 2 activity; O15296; purified 15hLO-2, xylenol orange hydroperoxide absorbance; Potency, µM (series often up to 57.1 µM), for inactives: top-dose activity change, negative = inhibition, usual class: inhibitors; 0.56% of 110,000 active; AID 881; note: potency is the fitted concentration of half-maximal effect; nearly all actives have a fitted effect of over 60% in size
#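 Purified human 15hLO-2 (50 nM) preincubated 15 min with compound, then 45 uM arachidonic acid for 90 min at RT in 25 mM Hepes pH 7.5, 0.01% Triton X-100. Hydroperoxide detected by Fe-xylenol orange; 573/405 nm absorbance ratio.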
# 12-hLO inh – blocks human 12-lipoxygenase activity | AID 1452 | Potency, µM (top dose mostly 57.1 µM), for inactives: at the top dose activity change, negative = inhibition, actives largely listed as inhibitors | 0.12% of 150,000 active | P18054 | purified 12-hLO, xylenol orange hydroperoxide absorbance; note: potency is the fitted concentration of half-maximal effect; nearly all actives have a fitted effect of over 55% in size
#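 Purified human 12hLO (150 nM), preincubated 15 min with compound, then 40 uM arachidonic acid for 30 min, room temperature, Hepes pH 7.0 with 0.01% Triton X-100. Hydroperoxide detected by ferrous iron/xylenol orange; 573/405 nm absorbance ratio gives reaction progress.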
# IMPase cell inh – cell-permeable inhibitors of inositol monophosphatase (IMPase). CHO-M1 cells, IP1 accumulation, HTRF TR-FRET ratio. inhibition (IP1 accumulation), % at 46.1 µM. 120,000 tested, under 10 active; active = well fitted curve in the direction sought with a large enough effect in the signal ratio, not every such curve was filed as active; inconclusive = small, poorly fitted or top-dose-only effect, or a change in a side signal; inactive = no such curve, though single readings can be large or run the other way; the % refers to the signal ratio;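 note: cells stimulated with carbachol in lithium chloride buffer; plate controls were DMSO basal wells for no effect and reference inhibitor wells for full effect; higher means more IMPase inhibition seen as more IP1 and lower FRET ratio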
# Target sequence (P97697 whole entry, looked up): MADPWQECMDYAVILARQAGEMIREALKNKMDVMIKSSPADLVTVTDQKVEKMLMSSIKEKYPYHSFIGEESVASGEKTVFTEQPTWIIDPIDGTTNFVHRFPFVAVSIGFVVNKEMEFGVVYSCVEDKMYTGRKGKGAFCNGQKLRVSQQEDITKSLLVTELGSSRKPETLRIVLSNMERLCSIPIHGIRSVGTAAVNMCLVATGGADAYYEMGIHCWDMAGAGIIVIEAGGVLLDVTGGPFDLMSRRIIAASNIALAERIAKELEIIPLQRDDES
#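 Elevated IP1 in lysates lowers TR-FRET signal (665/620 ratio and 620 channel reported). Cells were CHO-M1, given carbachol (50 uM as added) plus 50mM LiCl, pH 7.4, 30 min, 37C; compounds titrated up to 46 uM; AC50 by Hill equation.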
# IMPase Li inh – IMPase inhibition in cells with lithium potentiation; CHO-M1 cells, IP1 TR-FRET (IP-One), carbachol + lithium; Potency, µM (top dose mostly 59.4 µM), for inactives: at the highest dose activity, negative = IMPase inhibition, actives largely listed as inhibitors; 0.35% of 210,000 active;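 note: IP1 builds up when IMPase is blocked and the TR-FRET signal falls; potency is the fitted concentration of half-maximal effect; plate controls were basal vehicle for no effect and high inhibitor control for full effect; nearly all actives have a fitted effect of over 50% in size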
#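 Test compounds were applied to CHO-M1 cells previously cultured for 16–30 h at 2000 per well. A small lithium amount accompanied them; after 30 min at 37C, IP1 was quantified by TR-FRET.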
# * marks the source's active call; other numbers are inactive results; ? = inconclusive; . = not tested or not shown; [ ] = another dose, or the depositor's remark. Most compounds without a hit are left out; they make up all but 5.4% or so of the library. Unless noted, calls come from the whole dose curve; as a rule, active = well fitted curve in the direction sought with a large enough effect; inconclusive = small, poorly fitted or top-dose-only effect, or another doubt; inactive = no such curve, though single readings can be large; an effect the other way counts as inactive or inconclusive. Unless noted, % is set by controls: 0 for no effect and ±100 for the full control effect.
SMILES,HPGD block,PNC inhibitor,15-hLO-2 inh,12-hLO inh,IMPase cell inh,IMPase Li inh
COCCCn1c(SCC(=O)Nc2ccc(C)cc2)nc2ccccc2c1=O,.,.,.,.,.,-1%
Cc1ccn2c(c1)nc(=S)n2C(=O)c1ccccc1,25µM*,4,.,5%,.,-3%
COC(=O)c1ccc(NC(=O)c2cccc(OC)c2)cc1,28µM*,9,-2%,-24%,3,20%[38.3 µM]
COCCOC(=O)c1c(C)oc2c1cc(NS(=O)(=O)c1ccc(Cl)c(C)c1)c1ccccc12,.,.,.,.,1,.
O=C(O)c1cccc(C[C@H](Br)C(=O)O)c1,-10%,.,-10%[11.4 µM],-2%[11.4 µM],.,2%
COc1cc(OC)cc(-c2nc3ccccc3c(=O)n2OC(=O)c2ccc(Br)cc2)c1,-16%,-116*,.,-15%,.,-5%
CCOC(=O)N1CCC(Nc2ncnc3c2cnn3-c2ccc(C)cc2C)CC1,-12%,-21,-2%,-4%,7,28%[38.3 µM]
CCCCCCCCC(=O)NC(NC(=S)N1CCOCC1)C(Cl)(Cl)Cl (centres undefined),-21%,-100*,.,-9%,7,6%
COc1ccccc1/C=N/NC(=O)c1ccc(NC(=O)c2cccc([N+](=O)[O-])c2)cc1,.,.,.,.,.,1%
O=C(O)c1ccc(Cl)c(S(=O)(=O)Nc2ccccc2F)c1,-7%,.,.,1%,.,.
CCOC(=O)C1=NN(C(=O)c2ccc(OC)cc2)C(O)(c2ccc(Cl)cc2)C1 (centres undefined),-9%,-18,.,-4%,.,5%
COc1ccc(-c2nc(CS(=O)(=O)CC(=O)NCCc3cc(OC)ccc3OC)c(C)o2)cc1,-27%,-20,.,0%,?,8%[38.3 µM]
COC(=O)C1=C(C(=O)OC)[C@@H]2N(C)c3ccccc3[C@@]23C[C@@H](CO)N(C(=O)c2ccco2)C3=N1,5%,.,.,0%[11.4 µM],.,-1%
Oc1ccc(Cc2cc(Cl)cc(Cl)c2O)cc1Cl,-13%,.,-18%[11.4 µM],-2%[11.4 µM],.,-2%
Cc1ccc(S(=O)(=O)C2(C(=O)N3CCCCCC3)CC2)cc1,13µM*,-28,7%,0%,4,-3%[38.3 µM]
FC(F)(F)c1ccccc1-c1ccc2ncnc(NC3CC3)c2c1,.,.,6%,.,.,11%
COc1cc2c(cc1OC)C(/C=C/c1ccc(OC)c(OC)c1OC)=NCC2,-16%,.,.,.,.,26%
O=C1/C(=C/c2cccs2)SC(=S)N1c1ccccc1,-7%,6,-4%,-4%,2,5%[38.3 µM]
CCCCC1(C)OC(=O)C(=Cc2ccc(N(C)C)cc2)C(=O)O1 (centres undefined),11µM*,82,?,2%,1,-8%[38.3 µM]
Cc1[nH]n(-c2ccccc2)c(=O)c1C(c1cc(Cl)ccc1O)c1c(C)[nH]n(-c2ccccc2)c1=O,.,.,.,.,0,.
N#CCCn1c(=O)c(-c2ccc(F)cc2)nc2cnc(Oc3ccccc3)nc21,-10%,.,-1%,7%,.,2%
Cc1cccc(NC(=O)Cc2coc3ccc4ccccc4c23)n1,16µM*,11,20%,-7%,2,33%[38.3 µM]
COCCCNC(=O)c1ccc2c(c1)OCO2,6.3µM*,23,1%,-5%,-2,15%[38.3 µM]
O=C(CCSc1ccccc1)NCCSCc1ccccc1,14µM*,-27,.,-7%,.,-7%
Cc1nn(-c2cc(N3CCNCC3)ccc2[N+](=O)[O-])c(=O)c2ccccc12,-8%,-97*,10%,-2%,6,5%[38.3 µM]
SMILES,HPGD block,PNC inhibitor,15-hLO-2 inh,12-hLO inh,IMPase cell inh,IMPase Li inh
Cc1c(C(=O)N2CCCCC2)sc(N)c1C#N,13µM*,-19,1%,-4%,0,-15%[38.3 µM]
CC(=O)N1CCc2cc(S(=O)(=O)N3CCN(c4ccc(C)cc4)C(C)C3)ccc21 (centres undefined),.,.,.,.,4,.
N#Cc1cc([N+](=O)[O-])c(-n2nnc3ccccc32)c([N+](=O)[O-])c1,28µM*,-3,-24%,-10%,-4,6%[38.3 µM]
Cc1cc(C)n(CCc2nc(-c3ccc(C(C)(C)C)cc3)cs2)n1,.,25,.,-3%,7,.
Cc1ccc(OC(C)C)c(CN(CCO)CCO)c1,-4%,-91*,8%,-1%,5,-6%[38.3 µM]
CC(C)CCCC(C)C1CCC2C3CC=C4CC(=O)CC[C@@]4(C)C3CC[C@@]12C (some centres undefined),-10%,.,0%,-2%,.,2%
COC(=O)CCCCCN1C(=O)NC(CC2CC2)C(C(=O)OCc2ccccc2)=C1C (centres undefined),-13%,.,-2%,-6%,.,19%
O=c1c(-c2cc(F)cc(F)c2)nc2cnc(N3CCNCC3)nc2n1Cc1cccs1,-16%,.,7%,2%,.,7%
Cc1cc(=O)[nH]c(SCc2cccc(Br)c2)n1,14µM*,12,-6%,-9%,3,14%[38.3 µM]
CCCN(CC1CC1)C(=O)CSc1ncnc2sc(C)c(C)c12,28µM*,-8,-8%,5%,6,41%[38.3 µM]
CCN(CC)S(=O)(=O)c1cccc(C(=O)NC(C(=O)NC2=NCCS2)C(C)C)c1 (centres undefined),-6%,-116*,2%,-3%,-4,-14%[38.3 µM]
CCOC(=O)c1nn(-c2cccc(Cl)c2)c(C)c1C(C)=O,-3%,38,-4%,1%,2,22%[38.3 µM]
CC(=O)Nc1ccc(S(=O)(=O)Oc2ccc(C(=S)N3CCCCC3)cc2)cc1,16µM*,?,.,3%,.,13%
Cc1c(Cl)c(C(=O)Nc2nc3ccccc3n2CCN2CCCCC2)nn1C,-5%,17,24%,4%,5,-3%[38.3 µM]
O=c1cc(-c2ccc3c(c2)OCCO3)oc2ccc(Cl)cc12,?,22,.,0%,?,10µM*
O=S(=O)(/N=C(/Nc1ccc(F)cc1F)c1ccccc1)c1ccccc1,-14%,?,.,-3%,.,-1%
COCOc1cc(OC)ccc1C(=O)/C=C/c1cccc(C(F)(F)F)c1,-4%,.,.,.,.,6%
C1=CC2c3ccccc3NC(c3ccncc3)C2C1 (centres undefined),22µM*,3,?,-12%,5,8%[38.3 µM]
COC(=O)C1=C(C)N(CCc2ccc(OC)c(OC)c2)C(=O)C1,-16%,-22,-6%,-6%,-3,-8%[38.3 µM]
O=C(CN1C(=O)COc2ccc(Cl)cc21)Nc1ccc(F)cc1,.,.,.,.,0,.
COC(=O)c1ccc(NC(=O)CN(Cc2ccccc2)S(=O)(=O)c2ccc(Cl)cc2)cc1,.,.,.,.,5,.
Cc1ccc2c(c1)C1C=CCC1C(C(=O)O)N2 (centres undefined),20µM*,36,.,-3%,.,6%
CN(c1cccc(NC(=O)CN(c2ccc(Cl)c(Cl)c2)S(=O)(=O)c2ccccc2)c1)S(C)(=O)=O,-6%,-100*,.,-3%,13,1%
COc1ccc(OC)c(C2=Nn3c(nnc3-c3ccco3)SC2)c1,28µM*,38,-7%,-4%,2,5%[38.3 µM]
CN(C)Cc1ccccc1-c1cc(N(C)C)ncn1,-4%,.,1%,-3%,.,-2%
Cc1c(Cl)cccc1NC(=O)Cn1cccc1,18µM*,0,-16%,2%,5,-15%[38.3 µM]
CCCCNC(=O)c1ccc2nc(-c3ccco3)c(-c3ccco3)nc2c1,25µM*,?,.,-6%,4,15%
